GPR151 activ: human GPR151 activation | AID 1508602 | activation, % at 11.2 µM | PathHunter beta-arrestin GPR151 cells, luminescence | 1% of 650,000 active | Q8TDV0; in the data active = activation above about 4.9%;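 also: 0% = median of compound wells and 100% = cells with positive control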
FBW7 act: activators of human E3 ligase FBW7 | AlphaScreen FBW7–phospho-cyclin E peptide binding, activator screen | normalized activity (activation), % at 26.1 µM | 0.13% of 650,000 active | AID 1259310; in the data active = normalized activity above about 1.9%;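 also: purified mutant Fbw7 with reduced substrate affinity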
MITF primary: blocks human microphthalmia-associated transcription factor | 0.91% of 650,000 active | inhibition, % at 2.6 µM | O75030 | AlphaScreen MITF homodimerization, bead proximity signal; in the data active = inhibition above about 50%;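 also: 0% = vehicle wells with protein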
Target sequence (O75030 whole entry, looked up): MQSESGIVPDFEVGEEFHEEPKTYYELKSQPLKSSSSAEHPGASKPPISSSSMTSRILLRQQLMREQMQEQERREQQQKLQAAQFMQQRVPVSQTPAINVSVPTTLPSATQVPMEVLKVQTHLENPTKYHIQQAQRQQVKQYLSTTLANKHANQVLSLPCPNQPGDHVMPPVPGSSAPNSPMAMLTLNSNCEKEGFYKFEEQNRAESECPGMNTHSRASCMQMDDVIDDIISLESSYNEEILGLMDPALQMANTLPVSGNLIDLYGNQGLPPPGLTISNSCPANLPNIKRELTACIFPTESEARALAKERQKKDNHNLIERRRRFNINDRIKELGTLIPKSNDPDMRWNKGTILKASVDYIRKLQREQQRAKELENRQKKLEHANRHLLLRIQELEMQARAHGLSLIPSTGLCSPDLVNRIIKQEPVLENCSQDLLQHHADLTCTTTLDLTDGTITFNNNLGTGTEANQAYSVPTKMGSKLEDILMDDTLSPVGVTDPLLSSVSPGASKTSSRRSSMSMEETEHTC
TEAD-YAP inh: TEAD-YAP interaction inhibition. HEK-TIYL cells, TEAD-Gal4/YAP UAS-luciferase luminescence. inhibition, % at 9.12 µM. 1.4% of 640,000 active. AID 1259422; in the data active = inhibition above about 32%;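 also: 0% = median of test compound wells and 100% = reference inhibitor wells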
MITF confirm: human MITF inhibition, confirmation; shares compounds with MITF primary; AlphaScreen MITF homodimerization, biotin/His-MITF beads; inhibition, % at 2.6 µM; 16% of 4,700 active;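 active = inhibition above a cutoff derived from the DMSO control wells, cut at about 28% in these data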;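 also: 0% = MITF dimer wells with DMSO only; inhibitors lower the bead chemiluminescence by keeping MITF from dimerizing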
AS interf DR: AlphaScreen optical interference, dose response counter-screen; shares compounds with MITF primary; AlphaScreen optical interference counterscreen, cell-free; IC50, µM; 6% of 480 active; AID 1259373; call rule not given here
AS interf ctr: counter-screen: compounds optically interfering with AlphaScreen | shares compounds with MITF primary | LysRS AlphaScreen counterscreen, signal interference, triplicate | inhibition, % at 2.6 µM | 7.6% of 4,700 active;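 active = inhibition above a cutoff derived from the DMSO control wells, cut at about 30% in these data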
* hit, by the source's call. A selection: hits, their analogues and other compounds. The true share with any hit is near 3.5%.

What do the screens show for `CCN(CC(=O)Nc1ccc(C(C)=O)cc1)CC(=O)Nc1ccc2c(c1)OCCO2`?
GPR151 activ: 0.2; FBW7 act: -0.2; MITF primary: 80.1*; TEAD-YAP inh: -0.8; MITF confirm: 9.3; AS interf ctr: 11.6

What do the screens show for `Cc1cccc(CNCCC2CCC(=O)N2Cc2cc(F)ccc2C)c1` (stereo unspecified)?
GPR151 activ: -0.5; FBW7 act: 1.1; MITF primary: 3.5; TEAD-YAP inh: 6.0

Results for Cc1nc(-c2ccccc2)[nH]c(=O)c1CC(=O)OC(C)C ?
GPR151 activ: 0.2; FBW7 act: -0.1; MITF primary: 2.3; TEAD-YAP inh: -8.4

What do the screens show for `CC(=O)Nc1ccc(C2=N/C(=C/c3cccc([N+](=O)[O-])c3)C(=O)O2)cc1`?
GPR151 activ: -0.5; FBW7 act: 0.4; MITF primary: 57.6*; TEAD-YAP inh: -1.5; MITF confirm: 4.9; AS interf ctr: -10.6

Results for Cc1ccc(-c2c(C(=O)Nc3ccccc3C)oc(=O)c3ccccc23)cc1 ?
GPR151 activ: -2.4; FBW7 act: 0.4; MITF primary: 0.4; TEAD-YAP inh: 3.4

How did Cc1ccc(-c2cc(C(=O)NNC(=S)NCC3CCCO3)c3ccccc3n2)o1 (stereo unspecified) do in these assays?
GPR151 activ: -1.2; FBW7 act: -0.1; MITF primary: -9.4; TEAD-YAP inh: -12.3

Results for Cc1ccccc1CN1CCN(Cc2cccnc2)CC1 ?
GPR151 activ: -0.6; FBW7 act: -0.2; MITF primary: 84.3*; TEAD-YAP inh: 3.3; MITF confirm: 3.5; AS interf ctr: 23.6

How did O=C(c1cn(C[C@H]2CCCN(C(=O)c3cc(-c4ccco4)on3)C2)nn1)N1CCOCC1 do in these assays?
GPR151 activ: -0.9; FBW7 act: 0.5; MITF primary: -2.8; TEAD-YAP inh: 6.7

How did O=C(OCCCC(=O)N1CCOCC1)c1cc(-c2ccco2)nc2ccccc12 do in these assays?
GPR151 activ: -1.4; FBW7 act: -0.2; MITF primary: 73.2*; TEAD-YAP inh: -6.9; MITF confirm: 76.9*; AS interf DR: >6.58; AS interf ctr: 3.5

How did CC(=O)Nc1ccc(Nc2nc(Nc3ccncc3)nc3c2ncn3-c2ccsc2)cc1 do in these assays?
GPR151 activ: 2.2; FBW7 act: 0.0; MITF primary: 11.2; TEAD-YAP inh: 25.4

What do the screens show for `O=C(N/N=C\c1ccccn1)c1ccccn1`?
GPR151 activ: -1.9; FBW7 act: -0.7; MITF primary: 54.2*; TEAD-YAP inh: -44.0; MITF confirm: 27.9*; AS interf ctr: 82.4*

What do the screens show for `C=CCNCC(O)COc1cc(Cl)ccc1Cl` (stereo unspecified)?
GPR151 activ: 0.8; FBW7 act: -0.2; MITF primary: 53.3*; TEAD-YAP inh: 4.4; MITF confirm: -11.2; AS interf ctr: -3.2

What do the screens show for `O=C(Nc1cc(Cl)ccc1O)C1CC(c2ccccc2O)=NO1` (stereo unspecified)?
GPR151 activ: 0.4; FBW7 act: 0.0; MITF primary: -4.4; TEAD-YAP inh: 1.9

Results for COc1ccccc1N1CCN(C(=S)NCCN(C)C)CC1 ?
GPR151 activ: -0.3; FBW7 act: -0.2; MITF primary: 76.8*; TEAD-YAP inh: -4.8; MITF confirm: 1.0; AS interf ctr: 1.4

Results for Cc1sc(NC(=O)c2ccccc2F)c(-c2nc3ccccc3s2)c1C ?
GPR151 activ: -1.1; FBW7 act: 0.0; MITF primary: 8.1; TEAD-YAP inh: -4.5

What do the screens show for `Cc1nc(N2CCN(Cc3ccc4c(c3)OCO4)CC2)c2c(C)c(C)sc2n1`?
GPR151 activ: 2.8; FBW7 act: 0.0; MITF primary: 73.6*; TEAD-YAP inh: 14.7; MITF confirm: 7.2; AS interf ctr: 6.6

How did O=C(CN1CCN(C2CCCCC2)CC1)Nc1ccc(Br)cc1 do in these assays?
GPR151 activ: 0.3; FBW7 act: 0.2; MITF primary: 4.8; TEAD-YAP inh: 9.7

Results for O=C(CSc1nnc(NC(=O)C2CC2)s1)NC(c1ccccc1)c1ccccc1 ?
GPR151 activ: 0.7; FBW7 act: -0.1; MITF primary: 6.6; TEAD-YAP inh: 2.8

How did C=CCc1cc(Cl)ccc1OCCCN1CCN(CC)CC1 do in these assays?
GPR151 activ: -1.6; FBW7 act: 0.1; MITF primary: 80.6*; TEAD-YAP inh: 11.2; MITF confirm: 0.5; AS interf ctr: 18.6

Results for Cc1ccnc(Nc2ccc(NCCNC(=O)c3ccc(F)cc3)nn2)c1 ?
GPR151 activ: 0.8; FBW7 act: -1.4; MITF primary: 55.6*; TEAD-YAP inh: 3.3; MITF confirm: 60.8*; AS interf ctr: 93.7*

How did Oc1cccc(Nc2nc(NCc3ccco3)c3ccccc3n2)c1 do in these assays?
GPR151 activ: 0.6; FBW7 act: -0.3; MITF primary: 15.2; TEAD-YAP inh: 10.7

Results for NN1C(=O)/C(=C\c2ccc(Cl)cc2)NC1=S ?
GPR151 activ: 0.4; FBW7 act: 0.1; MITF primary: 52.6*; TEAD-YAP inh: 11.6; MITF confirm: 1.0; AS interf ctr: 7.8

What do the screens show for `c1coc(CN2CCN(C3CCCCCC3)CC2)c1`?
GPR151 activ: 1.1; FBW7 act: -0.1; MITF primary: 73.6*; TEAD-YAP inh: 12.3; MITF confirm: -0.3; AS interf ctr: 4.7

How did CC1=NN(c2ccccc2)C(=O)/C1=C/c1cccc(OC2CSC2)c1 do in these assays?
GPR151 activ: 0.1; FBW7 act: 0.0; MITF primary: 2.0; TEAD-YAP inh: 10.0

How did c1ccc2c(CN3CCN(Cc4ccncc4)CC3)cccc2c1 do in these assays?
GPR151 activ: -0.9; FBW7 act: -0.3; MITF primary: 54.6*; TEAD-YAP inh: -0.7; MITF confirm: 1.7; AS interf ctr: 2.5

Results for O=C(N/N=C/C=C\c1ccco1)c1ccccn1 ?
GPR151 activ: -0.1; FBW7 act: -0.2; MITF primary: 101.3*; TEAD-YAP inh: -56.3; MITF confirm: 93.9*; AS interf ctr: 69.4*

Results for COc1cc(OC)cc(C(=O)N2CCN(C3CCCCCC3)CC2)c1 ?
GPR151 activ: 2.0; FBW7 act: 0.0; MITF primary: 59.1*; TEAD-YAP inh: -0.4; MITF confirm: -0.2; AS interf ctr: 11.6

What do the screens show for `OC(CNC1CC1)COCc1ccccc1F` (stereo unspecified)?
GPR151 activ: -0.8; FBW7 act: 0.1; MITF primary: 59.4*; TEAD-YAP inh: 1.4; MITF confirm: 8.2; AS interf ctr: -10.8

Results for CCOc1cc(/C=C2/N=C3CCCCCN3C2=O)ccc1OC(C)=O ?
GPR151 activ: 0.5; FBW7 act: -0.1; MITF primary: -0.8; TEAD-YAP inh: -25.5

Results for O=C(COC(=O)CCc1c[nH]c(=O)[nH]1)Nc1ccccc1 ?
GPR151 activ: -0.5; FBW7 act: 0.4; MITF primary: -21.5; TEAD-YAP inh: 1.0

How did O=C(CCc1ccccc1)Nc1nnc(-c2cccs2)s1 do in these assays?
GPR151 activ: 1.1; FBW7 act: -0.5; MITF primary: 55.2*; TEAD-YAP inh: 0.4; MITF confirm: -0.5; AS interf ctr: 11.7
